Experimental data: PubChem BioAssay (Tox21)
Records with an inconclusive call do not appear. The source holds several records for some structures; these can differ, active in one and inactive in another. Active and inactive are the calls of the source. Unless noted, calls come from the whole dose curve; as a rule, active = well fitted curve in the direction sought with a large enough effect in the repeat runs; inconclusive = weak or mixed curves; inactive = no such curve, though single readings can be large; an effect the other way counts as inactive or inconclusive.

Columns and labels:
[1] = qHTS assay to identify small molecule agonists of the NFkB signaling pathway (AID 1159509; active = well fitted curve in the direction sought with a large enough effect in the signal ratio in the repeat runs, not every such curve was filed as active; the % refers to the signal ratio; note: series mostly up to about 61 µM; % is set by controls: 0 for no effect and ±100 for the full control effect)
Procedure, shortened: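 ME-180 NFkB-bla, 2,000 cells/well, overnight plating; cpd pinned in DMSO, 5 h 37 C; B/G FRET substrate 1.5 h RT; ex 405, em 460/530 nm.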

[2] = qHTS assay to identify small molecule agonists of the NFkB signaling pathway - cell viability counter screen (AID 1159515; calls by dose curve; note: series mostly up to about 61 µM; % is set by controls: 0 for no effect and ±100 for the full control effect; nearly all actives have a fitted effect of over 55% in size)
Procedure, shortened: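 Luminescence from CellTiter-Glo (30 min, room temperature) gives viability, measured in the same wells as the beta-lactamase reporter read. Cells were NFkB-bla ME-180, 2,000 per well, treated 5 hr with compounds.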

[3] = qHTS assay to identify small molecule agonists of the endoplasmic reticulum stress response signaling pathway - cell viability counter screen (AID 1159517; calls by dose curve;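 note: HeLa cells carrying an ER stress response element beta-lactamase reporter; series mostly up to about 61 µM; % is set by controls: 0 for no effect and ±100 for the full control effect; nearly all actives have a fitted effect of over 50% in size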)
Procedure, shortened: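 ESRE-bla HeLa cells, 1,500 per well, seeded overnight then treated with compounds for 5 hr at 37 C. After the beta-lactamase read, viability in the same wells is measured by CellTiter-Glo luminescence after 30 min at room temperature.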

[4] = qHTS assay to identify small molecule antagonists of the retinoid-related orphan receptor gamma (ROR-gamma) signaling pathway - cell viability counter screen (AID 1159520); note: % is set by controls: 0 for no effect and ±100 for the full control effect; nearly all actives have a fitted effect of over 50% in size
Procedure, shortened: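 Tet-on ROR gamma CHO cells were given compounds for 2 hr, then doxycycline hyclate at 1 uM final, and incubated 16 hr at 37 C. Viability was measured as ATP content by CellTiter-Glo luminescence.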

[5] = biological target: Nuclear receptor ROR-gamma (Homo sapiens) (UniProt P51449); experiment: qHTS assay to identify small molecule antagonists of the retinoid-related orphan receptor gamma (ROR-gamma) signaling pathway (AID 1159521;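 note: CHO cells with doxycycline inducible ROR-gamma driving an RORE luciferase reporter; top concentration of the series differs between compounds; % is set by controls: 0 for no effect and ±100 for the full control effect; nearly all actives have a fitted effect of over 50% in size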)
Procedure, shortened: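 Tet-on RORγ CHO cells carrying a ROR response element–luciferase reporter were pretreated with compounds for 2 h, then induced with 1 uM (final) doxycycline hyclate for 16 h at 37 C. Antagonism was read as decreased ONE-Glo luminescence.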

[6] = qHTS assay to identify small molecule agonists of the AP-1 signaling pathway - cell viability counter screen (AID 1159525; calls by dose curve; note: nearly all actives have a fitted effect of over 55% in size)
Procedure, shortened: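 AP-1-bla ME-180 cells in Opti-MEM with 0.5% dialyzed FBS, compound exposure 5 h at 37 C in 15-point titration. Viability read in the same wells as ATP content by CellTiter-Glo luminescence, normalised to tetra-n-octylammonium bromide and DMSO controls.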

[7] = qHTS assay to identify small molecule agonists of the AP-1 signaling pathway (AID 1159526; calls by dose curve; note: % is set by controls: 0 for no effect and ±100 for the full control effect)
[8] = qHTS assay to identify small molecule antagonists of the retinoid acid receptor (RAR) signaling pathway - cell viability counter screen (AID 1159551); note: % is set by controls: 0 for no effect and ±100 for the full control effect; nearly all actives have a fitted effect of over 35% in size
Procedure, shortened: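 Luminescent ATP quantitation (CellTiter-Glo) gave cell viability in C3RL4 cells exposed to test chemicals for 6 h at 37 C alongside 1 uM final retinol.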

[9] = qHTS assay to identify small molecule agonists of the retinoic acid receptor (RAR) signaling pathway (AID 1159553); note: potency is the fitted concentration of half-maximal effect; for activation: % is set by controls: 0 for no effect and ±100 for the full control effect
Procedure, shortened: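 Luminescence from a RARE-driven luciferase reporter in C3RL4 cells served as the read-out, measured after 30 min with detection reagent at room temperature. Compounds in DMSO were applied for 6 hr at 37 C following overnight seeding.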

[10] = qHTS assay to identify small molecule antagonists of the vitamin D receptor (VDR) signaling pathway - cell viability counter screen (AID 743225); note: % is set by controls: 0 for no effect and ±100 for the full control effect; nearly all actives have a fitted effect of over 50% in size
Procedure, shortened: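 VDR-bla HEK 293T cells, 4 h pre-incubation at 37C, then compound plus 1-alpha,25-dihydroxyvitamin D3 (3 nM final) for 16 h. After the beta-lactamase FRET read, CellTiter-Glo was added to the same wells; luminescence after 30 min at room temperature.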

[11] = qHTS assay to identify small molecule agonists of the RXR signaling pathway - cell viability counter screen (AID 1159529)
Procedure, shortened: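 RXR-alpha-UAS-bla HEK 293T cells in medium with 2% charcoal-stripped FBS were preincubated 5 hr, then exposed to compounds for 16 hr at 37 C. Viability was read as CellTiter-Glo luminescence after 30 min at room temperature.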

[12] = qHTS assay to identify small molecule antagonists of the retinoic acid receptor (RAR) signaling pathway (AID 1159552)
Procedure, shortened: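 RARE-luc C3RL4 cells; cpds + 1 uM (final) retinol, 6 hr, 37 C/5% CO2; luciferase reagent, 30 min RT, luminescence readout. Inhibitors of retinol-driven signal scored.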

[13] = qHTS assay to identify small molecule antagonists of the estrogen related receptor (ERR) signaling pathway from Tox21 library - cell viability counter screen (AID 1224834); note: nearly all actives have a fitted effect of over 30% in size; note: potency is the fitted concentration of half-maximal effect; for viability change, negative = cytotoxic: % is set by controls: 0 for no effect and ±100 for the full control effect
Procedure, shortened: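 Fluorescence from CellTiter-Fluor gives the viability read-out, taken 30 min after reagent addition. Before that, ERR cells seeded 6 h earlier were incubated with compounds for 17.5 h at 37 C.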

[14] = biological target: Retinoic acid receptor RXR-alpha (Homo sapiens) (UniProt P19793); experiment: qHTS assay to identify small molecule agonists of the RXR signaling pathway (AID 1159527; calls by dose curve; note: % is set by controls: 0 for no effect and ±100 for the full control effect; nearly all actives have a fitted effect of over 35% in size)
Chain of Retinoic acid receptor RXR-alpha (Homo sapiens) (P19793 whole entry, looked up): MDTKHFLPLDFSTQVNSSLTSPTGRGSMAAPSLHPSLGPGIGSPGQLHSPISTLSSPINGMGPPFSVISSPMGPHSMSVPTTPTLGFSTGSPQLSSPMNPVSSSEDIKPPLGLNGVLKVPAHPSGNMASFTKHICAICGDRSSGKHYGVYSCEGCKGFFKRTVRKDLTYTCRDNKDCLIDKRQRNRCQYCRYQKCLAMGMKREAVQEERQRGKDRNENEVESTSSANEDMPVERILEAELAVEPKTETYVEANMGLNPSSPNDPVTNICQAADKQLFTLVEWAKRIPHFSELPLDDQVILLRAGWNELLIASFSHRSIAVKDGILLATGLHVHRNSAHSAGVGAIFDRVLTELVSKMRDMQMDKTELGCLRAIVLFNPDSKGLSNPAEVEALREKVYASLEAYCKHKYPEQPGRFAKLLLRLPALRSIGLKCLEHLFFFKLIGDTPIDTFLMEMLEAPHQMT
Procedure, shortened: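 GeneBLAzer RXR-alpha-UAS-bla HEK 293T cells in medium with 2% charcoal-stripped FBS, pre-incubated 5 hr at 37 C, then exposed to compounds 16 hr. Beta-lactamase reporter read by FRET substrate, 2 hr room temperature, 460/530 nm emission.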

COc1cc(NCc2ccc3nc(N)nc(N)c3c2C)cc(OC)c1OC
inactive: outcome [1] | Potency [2] | Potency [3] | Potency [4] | Potency [5] | Potency [6] | outcome [7] | Potency [8] | Potency [9]

CC(C)c1ccc(C(=O)N=C(N)N)cc1S(C)(=O)=O
inactive: Potency [10] | outcome [1] | Potency [2] | Potency [3] | Potency [4] | Potency [5] | Potency [6] | outcome [7] | Potency [11] | Potency [8] | Potency [12] | Potency [9] | Potency [13]

CC1=CC[C@@H]2C[C@H]1C2(C)C
inactive: viability change, negative = cytotoxic [10] -2.02% [at 15.1 µM] | activation [1] -0.527% [at 15.1 µM] | activity, negative = cytotoxic [2] 15.3% [at 15.1 µM] | activity change, negative = cytotoxicity [3] 30.1% [at 15.1 µM] | activity, negative = cytotoxicity [4] 2.52% [at 19 µM] | activity change, negative = inhibition [5] -7.14% [at 19 µM] | viability change, negative = cytotoxic [6] 0.876% [at 15.8 µM] | activation [7] 4.37% [at 15.8 µM] | activity change, negative = cytotoxicity [11] -11.8% [at 15.8 µM] | activity change, negative = cytotoxicity [8] -0.147% [at 19 µM] | activity, negative = inhibition [12] 70.7% [at 19 µM] | viability change, negative = cytotoxic [13] 2.93% [at 19 µM]

CC/C=C\C/C=C\C/C=C\CCCCCCCC(=O)OCC
inactive: outcome [1] | Potency [2] | Potency [3] | Potency [4] | Potency [5] | Potency [6] | outcome [7] | Potency [8]

CC1C(C)(C)C2=C(C(=O)CCC2)C1(C)C (stereo not given)
inactive: Potency [10] | outcome [1] | Potency [2] | Potency [3] | Potency [4] | Potency [5] | Potency [6] | Potency [14] | Potency [11] | Potency [8] | Potency [12] | Potency [9] | Potency [13]

CC(=O)OCC(C)C
inactive: Potency [10] | outcome [1] | Potency [2] | Potency [3] | Potency [4] | Potency [5] | Potency [6] | outcome [7] | Potency [11] | Potency [12] | Potency [9] | Potency [13]

CCCCCc1ccco1
inactive: outcome [1] | Potency [2] | Potency [3] | Potency [4] | Potency [5] | Potency [6] | outcome [7] | Potency [11] | Potency [8] | Potency [9] | Potency [13]

CC(=O)c1ccc[nH]1
inactive: Potency [10] | outcome [1] | Potency [2] | Potency [3] | Potency [4] | Potency [5] | Potency [6] | outcome [7] | Potency [11] | Potency [8] | Potency [12] | Potency [9] | Potency [13]

Nc1ccc(N=Nc2ccc(N)cc2)cc1
active: Potency [9] 0.863 µM | Potency [13] 27.3 µM
inactive: Potency [10] | outcome [1] | Potency [2] | Potency [3] | Potency [4] | Potency [5] | Potency [6] | outcome [7] | Potency [14] | Potency [8]

CC(C)(C)NCC(O)COc1cccc2c1C[C@H](O)[C@H](O)C2 (stereo not given in full)
inactive: Potency [10] | outcome [1] | Potency [2] | Potency [3] | Potency [4] | Potency [5] | Potency [6] | outcome [7] | Potency [14] | Potency [11] | Potency [9] | Potency [13]

COc1ccc2nc(S(=O)Cc3ncc(C)c(OC)c3C)[nH]c2c1 (stereo not given)
inactive: Potency [10] | outcome [1] | Potency [2] | Potency [3] | Potency [4] | Potency [5] | Potency [6] | outcome [7] | Potency [14] | Potency [11] | Potency [12]
53.8 µM (active) and inactive: Potency [13]
active: Potency [9] 67.8 µM

COc1cc(NC(C)CCCN)c2ncccc2c1 (stereo not given)
inactive: Potency [10] | outcome [1] | Potency [2] | Potency [3] | Potency [4] | Potency [5] | Potency [6] | outcome [7] | Potency [11] | Potency [8] | Potency [9] | Potency [13]

CC(CO)(CO)C(=O)O
inactive: Potency [10] | outcome [1] | Potency [2] | Potency [3] | Potency [4] | Potency [5] | Potency [6] | outcome [7] | Potency [14] | Potency [11] | Potency [13]

CCCCCCCC/C=C/C(=O)O
inactive: Potency [10] | outcome [1] | Potency [2] | Potency [3] | Potency [4] | Potency [5] | Potency [6] | outcome [7] | Potency [11] | Potency [8] | Potency [13]

Cc1ccccc1S(N)(=O)=O
inactive: Potency [10] | outcome [1] | Potency [2] | Potency [3] | Potency [4] | Potency [5] | Potency [6] | outcome [7] | Potency [14] | Potency [11] | Potency [12] | Potency [9] | Potency [13]
